The supplement of paper PMC6555819

How the values were obtained:
Experiment in all cases: PBM binding z-score (relative to random genomic background probes); higher = stronger binding; sequences stand for … in GC…GCGATTGACAGCGTAGAATGAAGG
[1] = tested on: FXR:RXRa (NR concentration 270 nM, RXRa partner concentration 90 nM)
In short: (§1)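 Custom Agilent 4×180K protein-binding microarrays carried double-stranded probes. Their 34-nt variable regions held direct-repeat seeds, single-nucleotide variants, half-site ablations and random human genomic background sequences. Arrays were incubated 1 h with ligand-free nuclear receptor dimers in PBS pH 7.4, 2% milk, 0.02% Triton X-100, 1 mM DTT, 0.2 mg/mL BSA and 0.4 mg/ml salmon testes DNA. Antibodies against each partner (one per run) detected binding, and scanned fluorescence was regression-normalized. Binding z-scores use random background probes as reference.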

[2] = tested on: LXRa:RXRa (NR concentration 270 nM, RXRa partner concentration 90 nM)
In short: as §1

[3] = tested on: LXRa homodimer (NR concentration 270 nM)
In short: as §1

[4] = tested on: LXRb:RXRa (NR concentration 270 nM, RXRa partner concentration 90 nM)
In short: as §1

[5] = tested on: LXRb homodimer (NR concentration 270 nM)
In short: as §1

[6] = tested on: PPARa:RXRa (NR concentration 270 nM, RXRa partner concentration 90 nM)
In short: as §1

[7] = tested on: PPARg:RXRa (NR concentration 180 nM, RXRa partner concentration 90 nM)
In short: as §1

[8] = tested on: PPARg:RXRa 270nM:90nM, anti-RXR (NR concentration 270 nM, RXRa partner concentration 90 nM)
In short: as §1

[9] = tested on: PPARg:RXRa 30nM:10nM, anti-RXR (NR concentration 30 nM, RXRa partner concentration 10 nM)
In short: as §1

[10] = tested on: PPARg:RXRa 90nM:30nM, anti-RXR (NR concentration 90 nM, RXRa partner concentration 30 nM)
In short: as §1

Sequence	PBM binding z-score [1]	PBM binding z-score [2]	PBM binding z-score [3]	PBM binding z-score [4]	PBM binding z-score [5]	PBM binding z-score [6]	PBM binding z-score [7]	PBM binding z-score [8]	PBM binding z-score [9]	PBM binding z-score [10]
ATCGAAAGGTCGAGGTGAGTCTAGAGAAAGGGAA	4.71	3.71	0.045	2.76	0.53	4.63	3.46	3.62	1.16	2.32
CAAACTAGGTCAATGGTCAAAGTCGAGCCAACCA	3.39	2.76	0.566	2.15	0.29	5.6	9.78	8.03	7.9	8.7
GCATATAGGTAGTACAAGGTGAAAGTCCGATTGT	1.03	0.23	-0.159	0.269	-0.562	1.16	0.674	0.733	0.197	0.775
CAAACTAGGTCACAGATGTCAAAGTCCGTGCGTA	3.99	3.51	0.769	2.81	0.443	5.44	8.76	7.33	5.52	7.25
CCTACTGGGCCATCAAGTCATTGATATCAACGTT	-0.198	-0.233	-0.0812	0.373	-0.319	1.02	0.723	1.67	0.283	0.805
CAAACTATGTCACAGAGGTCAAAGTCCGTGCGTA	5.6	5.73	5.85	5.11	2.14	5.51	6.2	6.01	3.36	5.69
CCTAATGGGCCAAGGTCATTGATCAGTCAAAGCA	3.25	3.17	1.04	2.93	-0.303	3.86	2.44	3	0.651	2.34
TCTGCTAGGTCAACCATGGTCAGCTAATCTGCTA	4.32	3.21	-0.0391	2.21	0.102	3.52	2.98	3.44	2.15	2.95
GCGACTGGGGCAAAGCAGGATACCATAAGGTTGG	0.421	-0.82	-0.556	-0.347	-0.952	0.75	1.31	1.03	-0.094	0.712
CCTTACGGGTCACTGACAGGTTATAGAATTTGGA	5.11	4.02	0.265	3.45	0.0176	4.89	4.24	4.49	1.75	3.35
ATCTCTAGGTAAAGATAGTTCAGTTAATGCAAAT	0.733	4.33	1.07	1.39	0.619	0.689	0.743	0.482	0.448	0.659
ACTAGCAGGCCAAGTGTCACTCAAGATTAGTCCG	-0.202	-0.345	-0.396	-0.372	-0.742	1.37	1.95	3.56	1.36	2.95
CAAACTAGGTCACAGAGTTCAAAGTCCGTGCGTA	6.27	6.12	7.46	4.98	0.834	6.05	9.65	7.78	6.58	8.06
TCTATTAGTTGAGGGGCAACCGACGAGTCCGTTT	0.999	0.876	0.028	1.41	0.923	1.18	0.143	1.75	3.58	2.71
CAAACTAGGTCAACGTCAAAGTCGGTTTGTGCCA	3.78	2.64	0.425	1.92	0.247	5.24	8.49	6.68	4.95	6.72
CCTCGGAGAACAACAGGAGGTCAGAGCTGCCAGA	0.847	1.87	1.86	1.46	-0.303	1.82	0.213	-0.135	-1.02	-0.29
CAAACTATGTCAAGGTCAAAGTCGGTTTGTGCCA	4.77	4.95	4.54	4.26	1.75	4.65	4.09	4.7	2.24	3.82
CAGCCTAGGTCAGGGCCTGTATAGGAGGAACGTT	1.48	0.732	-0.667	0.189	-0.753	1.95	0.752	0.931	-0.43	0.141
GGAACGAGGGCAAGTTGATAGCCGAGTTTGATGG	0.943	0.357	-0.311	0.355	-0.62	1.94	0.924	1.09	-0.224	0.405
GCGACTGGGGCAAAGCAGGTTACCCTAAGGTTGG	0.366	0.0738	-0.555	0.116	-0.841	1.56	1.08	1.52	-0.381	0.659
CATACTGGGCCACGAAAGGTCATTGATTCAGTGA	3.98	5.28	5.21	4.44	0.817	4.52	4.46	4.67	1.9	3.84
ACTAGTTGGTCGGCTGAGGTCACACACAATTCGG	3.37	2.69	1.73	2.93	0.679	3.59	1.43	2.08	0.45	1.51
ACTATTAGTTGAGATGAGGGCAACCGATAGGTTG	1.23	0.291	0.338	0.212	0.0544	0.427	0.607	0.07	0.15	0.083
CATGCTAGGTCATGGTCAGCTAATCTACAGTATG	3.66	3.18	0.549	1.79	-0.0133	3.24	2.36	2.83	1	2.3
